Reference: ChEMBL document CHEMBL3988442, “University of Dundee, Small-Polar-MMV Screening Library” (2021)
Among all 85,000 compounds or so, about 440 (0.52%) showed an effect of 50% or more. Shown is part of a subset that was picked to be rich in strong results.

Assay: In vitro enzyme assay to detect hydrolysis of chlorophenol red-beta-D-[…] directly proportional to the number of Toxoplasma stably expressing beta-galactosidase
Type: functional, organism-based, Toxoplasma gondii
Design: scale not given: in the data most compounds retested in dose-response had high values

Row | Structure (SMILES) | Percent Effect (50 µM) [%] | Percent Effect (10 µM) [%]
1 | COc1cccc(CO)n1 | -5.543 | –
2 | COc1ccc(CCC(=O)NCCNC(C)=O)cc1 | 21.36 | –
3 | Nc1ncccc1C(=O)NCc1cccc(Cl)c1 | – | 10.41
4 | CCOC(=O)c1sc(O)nc1C | -0.2183 | –
5 | CCn1nc(C)c2nc(C(C)C)nc(NCCCO)c21 | – | 1.913
6 | CCN(Cc1c(F)cccc1Cl)c1cc(C2CCNCC2)nc(C)n1 | – | 79.97
7 | N#Cc1ccc(N2CCCC2C(=O)NC2CC2)cn1 (centres undefined) | 0.7704 | –
8 | CCN(CC)C(=O)CN(C)C(=O)Cc1cccc(F)c1 | 1.744 | –
9 | Cc1nn(C)c2c(N3CCCC3)nc(C3CC3)nc12 | – | 10.42
10 | O=C(NCCc1nnc[nH]1)C1SCCc2ccccc21 (centres undefined) | -20.61 | –
11 | CCn1cc(C(=O)NCCCC(N)=O)c2ccccc21 | -17.15 | –
12 | CSCC[C@H](N)C(=O)N(C)Cc1ncc(Cl)n1C | -3.024 | –
13 | CCS(=O)(=O)CCNC1CCN(c2nc3ccc(Cl)cc3s2)CC1 | – | 6.923
14 | CCc1nc(C(=O)N2CCOCC2CC(=O)c2ccccc2)c[nH]1 (centres undefined) | – | 0.2818
15 | N#CCCNC(=O)CN1CCCCCC1 | -10.45 | –
16 | CCC(C)C(=O)Nc1ccc(C(=O)N2CCCC2)cc1 (centres undefined) | -4.343 | –
17 | Clc1ccccc1C1(c2ccnc(C3CC3)n2)CCNCC1 | – | 61.01
18 | Cc1cc(CCC(=O)NCCC(N)=O)ccc1Br | -2.096 | –
19 | CCn1nc(C)c(NC(=O)c2nnn(Cc3ccccc3)c2OC)c1C | – | 55.69
20 | CC(C)N1CCC(c2n[nH]cc2-c2ccnc(N)c2)C1 (centres undefined) | – | 18.38
21 | CNCc1ccc(OCc2ccc3c(c2)OCCO3)cc1.Cl | – | 14.53
22 | CC(C)Nc1cc(-c2c[nH]nc2C2CCN(C(=O)C3CC3)C2)ccn1 (centres undefined) | – | 77.26
23 | O=C(O)C(F)(F)F.O=C([C@@H]1CCO[C@@H]2CCN(Cc3ccc(F)cc3)C[C@H]21)N1CCCCO1 | – | 73.44
24 | CCn1nc(C)c2ncnc(N3CCCC(C)C3)c21 (centres undefined) | – | 16.85
25 | Cc1cnccc1NCCNC(=O)Cc1ccccn1 | -14.36 | –

Row | Structure (SMILES) | Percent Effect (50 µM) [%] | Percent Effect (10 µM) [%]
26 | Cc1c(-c2cc(C(F)(F)F)nc(N3CCC(N)CC3)n2)cnn1C | – | 84.58
27 | Cc1nc(NCc2ccccn2)c2c(n1)c(C)nn2C | – | 13.62
28 | COc1c(CNC2(c3noc(C)n3)CCC2)c(C)nn1C.Cl | – | 55.08
29 | NCc1nc(-c2ccccn2)cs1 | -2.115 | –
30 | CC(C)OCc1nc(C(C)N)no1 (centres undefined) | -1.581 | –
31 | O=C(c1ccc(COc2ccc(Cl)cc2)o1)N1N=CCC1(O)C(F)(F)F (centres undefined) | – | 95.68
32 | CCCOc1ccc(Cl)cc1CNc1ncnc2oc(C)nc12 | – | 57.15
33 | CC1CCC(N(C)C(=O)Cn2cccn2)CC1 (centres undefined) | -1.84 | –
34 | Nc1cc(-c2c[nH]nc2C2CCCCN2C(=O)C2CCCC2)ccn1 (centres undefined) | – | -17.94
35 | CC(C)N(C)S(=O)(=O)NCCCN(C)c1ccccc1 | 0.05674 | –
36 | c1coc(CN2CCn3c(CN4CCOCC4)nnc3C2)c1 | – | 4.961
37 | CCn1nc(CC(C)C)cc1C(=O)N1CCC(N)C1 (centres undefined) | -11.21 | –
38 | CCCc1cc(=O)[nH]c(-n2nc(-c3cccs3)cc2N)n1 | – | 36.6
39 | O=C(NCc1ccc2c(c1)OCO2)n1ccnc1 | 96.82 | –
40 | CCN1C[C@H]2CCN(C(=O)NC)CC[C@H]2S1(=O)=O | – | 59.16
41 | N#Cc1c(Cl)nsc1NCC1(c2ccccc2)CCC1 | – | 79.2
42 | c1cncc(CCNCc2cccc3c2OCCO3)c1 | -5.823 | –
43 | NCCC(=O)Nc1ccccc1 | 99.48 | –
44 | CCNC(=O)CNc1nccc(OC)n1 | 5.07 | –
45 | CCC(CC)C(=O)N1C[C@@H](CO)[C@H](N(C)C)C1 | 16.3 | –
46 | CSCc1cccc(C(=O)N2CCN(CC(C)O)CC2)c1 (centres undefined) | – | -0.6353
47 | NCc1ccc(N)nc1 | -3.539 | –
48 | CC(C)(C)OC(=O)N1CCC(n2cc(N)cn2)CC1 | -15.49 | –
49 | Cc1cccc(OCCN2CCN(Cc3noc(C)n3)CC2)c1 | – | -13.55
50 | CNS(=O)(=O)c1ccc(C(=O)NCC(C)(C)N(C)C)o1 | -2.111 | –

Row | Structure (SMILES) | Percent Effect (50 µM) [%] | Percent Effect (10 µM) [%]
51 | CC(C)COCCC(=O)Nc1nccs1 | 97.25 | –
52 | O[C@@H]1CCC[C@H]1n1cccn1 | 27.87 | –
53 | CC(C)CCC(=O)N1CCN(c2ncnc3nc(N)ccc23)CC1 | – | 1.58
54 | CC(C)n1cc(S(=O)(=O)N2CCCCC2)cn1 | – | 1.913
55 | CC(=O)Nc1ccc(-n2cncn2)nc1 | -6.105 | –
56 | COc1ccc(N2CCCN(CC(=O)N3CCNC(=O)C3)CC2)cc1 | – | -0.2401
57 | CC(C)n1cc(S(=O)(=O)N2CCSCC2)cn1 | – | 32.53
58 | COc1c(C(=O)N2CCOCC2)cnc2c1c(C)nn2C | – | -14.92
59 | CCN(CC)CCNc1nc(C(C)C)nc2c(C)nn(CC)c12 | – | 58.79
60 | Nc1ncc2c(n1)CN(C1CCCC1)C2=O | – | 17.83
61 | CC(C)CNc1nc(C(=O)/N=c2\[nH]nc(C(C)(C)C)s2)cs1 | – | 0.3064
62 | CCC(CNc1ncnc2oc(C)nc12)Cc1ccccc1 (centres undefined) | – | -4.784
63 | Cc1c[nH]nc1C1CCN(C(=O)C2CCOCC2)C1 (centres undefined) | – | 9.496
64 | Cn1ccnc1SCC(=O)Nc1cccnc1 | -23.51 | –
65 | CCNC(=O)NCc1ncoc1C | -6.658 | –
66 | CC(C)(C)OC(=O)NCCC(=O)NCC(O)c1cccc(F)c1 (centres undefined) | – | -9.599
67 | CCCn1c(NCCc2ccccc2)nc2c(C)nn(C)c2c1=O | – | 74.28
68 | COC(=O)c1snc(-c2ccccc2)c1N | 3.849 | –
69 | CC(CNC(=O)c1cncc(Br)c1)N1CCCC1 (centres undefined) | 12.86 | –
70 | CC1(CCNC(=O)c2ccon2)OCCO1 | 9.96 | –
71 | COC[C@@H]1CCC[C@@]12CN(Cc1ccco1)CCO2.O=C(O)C(F)(F)F | – | -11.03
72 | CC(=O)NCCCS(=O)(=O)c1ccc(C)cn1 | -5.9 | –
73 | CCCc1ccc(C(=O)N[C@@H]2CCOC[C@H]2O)cc1 | 64 | –
74 | Cc1c(S(=O)(=O)NC2CC2)cc2c(C)cc(=O)n3c2c1CCC3 | – | 69.29
75 | Cc1c(S(=O)(=O)N2CCC(N)CC2)cnn1C | -0.6017 | –

Row | Structure (SMILES) | Percent Effect (50 µM) [%] | Percent Effect (10 µM) [%]
76 | OC1CCN(c2ccnc(NCCc3ccccc3Cl)n2)C1 (centres undefined) | – | 73.82
77 | Cc1cccc(NCC2CCN(CCC(N)=O)C2)n1 (centres undefined) | 2.724 | –
78 | Cc1cc(NCCO)nc(N2CCC(Cc3ccccc3)CC2)c1C#N.O=C(O)C(=O)O | – | 62.98
79 | Nc1nnc(SCc2cn3ccccc3n2)s1 | -6.062 | –
80 | Cc1ccc([C@]2(O)CC[C@H]3CN(Cc4ccc(Cl)cc4Cl)C[C@H]32)nc1 | – | 8.934
81 | CCN1CCc2nc(NC(=O)c3cc(Br)c[nH]3)sc2C1 | -7.995 | –
82 | COc1cccc2c1N(CC(=O)N1CCC1)CCC2 | -0.7135 | –
83 | c1cc(-c2cnccn2)cc(-c2ccn(CCN3CCCC3)n2)c1 | – | 1.269
84 | CCNC(=O)[C@@H]1C[C@H](N)CN1c1cc(C(F)(F)F)nc(N2CCCC2)n1 | – | 3.581
85 | CCN1CC2(CC1=O)CN(Cc1cccs1)CCN(C(=O)C(C)C)C2 (centres undefined) | – | -4.777
86 | Cc1cccc(OCCCN2CCC(N(C)Cc3noc(C)n3)C2)c1 (centres undefined) | – | 19.53
87 | C1CC(OC2CCOC2)CCN1 (centres undefined) | 3.071 | –
88 | COc1ccc(C2CCCN2c2nnc(C)s2)c(OC)c1 (centres undefined) | – | 0.194
89 | CC(=O)c1ccc(C(=O)NCCCOC(C)c2ccccc2)s1 (centres undefined) | – | -2.061
90 | N#Cc1ccnc(SCc2ccncc2)c1 | 30.75 | –
91 | O=C(CN1CCCC(c2ccn[nH]2)C1)Nc1nc2c(s1)CCC2 (centres undefined) | – | 42.36
92 | CCNC(=O)C(C)N (centres undefined) | -4.292 | –
93 | COCC(=O)N1C[C@@H](OCc2ccncc2)[C@@H]2OCCC[C@@H]21.O=C(O)C(F)(F)F | – | 64.14
94 | COCCn1cncc1CO | 5.728 | –
95 | O=C(NCc1cn2ccccc2n1)c1ccc(=O)oc1 | -17.09 | –
96 | CCCOc1ccccc1CCCNc1ncnc2oc(C)nc12 | – | 12.3
97 | CCNc1ncc(C(=O)N2CCCCC2)s1 | 3.681 | –
98 | CCCn1ncc(-c2ccnc(N[C@@H]3C[C@@H]4CC[C@H]3C4)n2)c1C | – | 55.29
99 | CCOCC(O)CN(C)Cc1cccc(C(N)=O)c1 (centres undefined) | -13.39 | –
100 | O=C(NCCCN1CCCC1=O)c1ccc(-n2ccc3ccccc32)s1 | – | 17.83

Row | Structure (SMILES) | Percent Effect (50 µM) [%] | Percent Effect (10 µM) [%]
101 | CCc1ccc(C(=O)N2CCN(CCS(C)(=O)=O)CC2)o1 | – | -13.13
102 | COC(=O)C(C)SCc1noc(C2CC2)n1 (centres undefined) | 1.688 | –
103 | Cc1cc(F)ccc1NC(=O)NCC1(O)CCNC1 (centres undefined) | -14.34 | –
104 | NC(=O)c1cc(N2CCCC2)nc2ccccc12 | 2.977 | –
105 | Cc1cccc(CN(CCO)Cc2nccn2C)n1 | 18.88 | –
106 | CCn1cc(C(=O)NCc2ccc(CNC)cc2)cn1 | -1.69 | –
107 | Cc1cc(C(=O)NCCc2noc(C3CC3)n2)[nH]n1 | 12.77 | –
108 | OCc1ccccc1CC1CCNCC1 | 2.025 | –
109 | Cc1nc2ccccc2nc1NCc1cccc(OCC2CCCO2)c1 (centres undefined) | – | 17.15
110 | CC1CCCCN1CCNC(=O)c1ccccn1 (centres undefined) | 1.645 | –
111 | Cn1nc(C(=O)N2CCOCC2)c(Br)c1C(F)(F)F | 24.28 | –
112 | Cc1nn(C)c2c(=O)n(C(C)C)c(NCCc3ccccc3)nc12 | – | 81.01
113 | Cc1cc(NCCO)nc(N2CCN(C)CC2)c1C#N | – | -10.98
114 | Cc1cc(Br)oc1C(=O)NCCOC(N)=O | -2.351 | –
115 | COc1cc2cc(C(=O)NCCC(=O)O)n(C)c2c(OC)c1OC | – | 74.68
116 | Cc1nc(C2CCCN2CC(=O)NCCc2ccsc2)no1 (centres undefined) | – | 7.324
117 | COC(C)(C)C(=O)CSc1cc(C#N)ccn1 | 9.152 | –
118 | CC(Nc1cccc2c1OCCO2)C(=O)Nc1ccc(Cl)cc1 (centres undefined) | – | 6.519
119 | O=C(C(O)c1ccccc1)N(CCO)Cc1ccsc1 (centres undefined) | 11.77 | –
120 | CCc1nc2ccccc2c(=O)n1CC1(O)CCN(C(=O)COC)CC1.Cl | – | 54.94
121 | CC1c2ncc(COc3cccnc3)n2CCN1C(=O)C1=CCCC1.O=C(O)C(F)(F)F (centres undefined) | – | 10.52
122 | CCN1CN=C(NS(=O)(=O)c2ccc(C)cc2)NC1 | -65 | –
123 | O=C(Nc1cccc(F)c1)NC1CCN(Cc2ccncc2)CC1 | – | 6.4
124 | O=C(CN1CCCCC1)N1CCCCC1 | 1.789 | –
